In PubChem BioAssay (NCI) one finds growth data, which are given here for 38 molecules.

Compounds without any hit were thinned out: in the full panel of roughly 83,000, 20% have a hit.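 Growth was measured after 48 h exposure to one concentration of compound in 96-well plates. Values under 10 count as active.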 Active and inactive are the calls of the source.

For the assay, the system named is SR leukemia. The experiment in a line: NCI-60 one-dose screen, 48 h (100 = growth as untreated, 0 = no growth, -100 = all killed). To be noted: 10 µM unless noted.
`O=C(Nc1nc2ccccc2s1)Nc1ccccc1Cl`: the growth is 111% (inactive).
Take `Cc1ccc(C(=O)Nc2cc(-n3ccnc3C)cc(C(F)(F)F)c2)cc1C#Cc1cnc2cccnn12`: the growth is -17.9% (active).
Consider `O=C(c1ccc(O)cc1)C1[C@H](c2ccc(Cl)cc2)[C@@H](c2ccccc2)NC12C(=O)Nc1ccccc12` (stereo partly drawn), for which the growth was -47.2% (active).
Take `COc1ccc(-c2nc3ccc(-c4nnc(SCC(=O)Nc5ccc(/C(C)=N\O)cc5)o4)cc3[nH]2)cc1`: the growth is 47.9% (inactive).
As to `C[C@H]1[C@@H](CC(=O)N[C@@H](Cc2coc3ccccc23)B(O)O)O[C@@H]2OC3(C)CC[C@H]4[C@H](C)CC[C@@H]1[C@@]24O3`, the growth is 29.6% (inactive).
The result for `Cc1cc(C(NC(=O)C2CC3(CC(Nc4cccc5c4C(=O)N(C4CCC(=O)NC4=O)C5=O)C3)C2)c2ccc3c(c2)OC(F)(F)O3)c(O)c2ncccc12` (stereo not drawn) reads 10.6% (inactive); that for `NC(=O)c1ccc(-c2ccc3ncnc(N4CCc5cc(F)c(Cl)cc54)c3c2)cn1`, 15.2% (inactive).
For `CCN1C(=O)N(CC)C2NNC(Sc3c(C(=O)O)c4ccccc4n(CCC(C)C)c3=O)=NC21` (stereo not drawn) the value was 6.32% (active); for `COc1ccc2[nH]c(O)c(N=Nc3nc(-c4ccc(Cl)cc4)cs3)c2c1`, 5.78% (active).
Turning to `CC[C@]12C=CCN3CC[C@@]4(c5ccc(OC)cc5N(C)[C@H]4[C@@](O)(C(=O)OC)[C@@H]1OC(=O)CCCC[P+](c1ccc(F)cc1)(c1ccc(F)cc1)c1ccc(F)cc1)[C@@H]32`, the growth was 28.8% (inactive).
As to `COc1cccc(/C=C/c2nc3ccccc3c(=O)n2CC(=O)Nc2ccccc2)c1`, the growth was 90% (inactive).
In the case of `O=C(c1ccc(Cl)cc1)C1[C@H](c2ccccc2Cl)[C@@H](c2ccccc2)NC12C(=O)Nc1ccc(Br)cc12` (stereo partly drawn), the growth was -54.4% (active).
Consider `O=C(CSc1nnc(-c2ccc(-c3nc4ccc(Cl)cc4[nH]3)cc2)o1)Nc1ccc(Cl)cc1`, for which the growth is 0.703% (active).
The result for `N#Cc1c(NC(=O)N2CCOCC2)n(-c2ccc(OC(F)(F)F)cc2)c2cc(F)ccc12` reads 80% (inactive); that for `O=C(N/N=C/c1ccc(Cl)o1)c1[nH]c2ccc(Br)cc2c1-c1ccccc1`, 7.2% (active).
On to `CC1=C(C(=O)OCc2ccccc2)C(c2cccc3ccccc23)n2c(nc3ccccc32)N1` (stereo not drawn), for which the growth is 19% (inactive).
For `CC1=NN(C2=NC(=O)C(CC(=O)Nc3ccccc3C(F)(F)F)S2)C(c2ccc(N(C)C)cc2)C1` (stereo not drawn) the value was 16.5% (inactive); for `CN1C(=O)C2(C(C#N)=C(c3ccc(Cl)cc3)Nc3c2c(-c2ccccc2)nn3-c2ccccc2)c2ccccc21` (stereo not drawn), 29.6% (inactive); for `O=[N+]([O-])c1cccc(-c2nnc3c(/C=C/c4ccc(F)cc4)nc4ccccc4n23)c1`, 85.2% (inactive).
For the molecule `COC(=O)c1cc(C(C)=O)n2c3ccccc3c3ccccc3c12`, the growth is 64.7% (inactive).
In the case of `CCCCCCCOc1ccc(S(=O)(=O)Nc2ccc(C)c(F)c2C(=O)O)cc1`, the growth is 98.7% (inactive).
On to `COc1ccc2[nH]cc(-c3cc4nc(-c5cn(C)c6ncc(Br)cc56)cc(N)n4n3)c2c1`, for which the growth is -16.1% (active).
For `COc1ccc2c(c1)N=c1c-2cc2c(O)[nH]c(=S)n2c1=O`, the growth was 21.7% (inactive).
For `CC(C)C[C@H](NC(=O)[C@@H]1CCCCCCCCCCC(=O)N[C@@H](CC(=O)N2CCC[C@@H]2C2CCCC2)C(=O)N1)B(O)O`, the growth was -14.3% (active).
On to `O=C1NC(=S)/C(=C/c2cn(-c3ccccc3)nc2-c2ccccc2)S1`, for which the growth is 83.4% (inactive).
`CN(C)C(=O)c1cc(-c2ccc3ncnc(N4CCc5cc(F)c(Cl)cc54)c3c2)cnc1N`: the growth is -57% (active).
As to `N#C/C(=C/c1ccc(Cl)cc1)c1nnc(NC(=O)c2ccc(-n3c(=O)[nH]c4ccccc4c3=O)cc2)s1`, the growth was 62.7% (inactive).
On to `COc1c(B(O)O)cc(F)cc1-c1nc2c(F)cc3[nH]ncc3c2c2c1CCCC2`, for which the growth is 33% (inactive).
In the case of `O=C(CSc1nc2sc3c(c2c(=O)n1-c1ccc(Cl)cc1)CCCC3)NNC(=O)c1ccc(Br)cc1`, the growth was 34.4% (inactive).
As for `CN(C)c1ccc(/C=C/c2n(Cc3ccc4ccccc4c3)c3ccccc3[n+]2Cc2ccc3ccccc3c2)cc1`, the growth was -29.3% (active).
The result for `COc1ccc2[nH]c(=O)cc(-n3ncc(C(=O)/C=C/c4cc(OC)c(OC)c(OC)c4)c3C)c2c1` reads -11.8% (active).
As to `COc1ccc(C(=O)C[n+]2cccc3c4ccccc4ccc32)cc1`, the growth is 34.4% (inactive).
On to `CN1CCc2c(sc3ncnc(N/N=C/c4cccc(Cl)c4Cl)c23)C1`, for which the growth is 8.87% (active).
For `COc1ccc2[nH]c(O)c(N=Nc3nc(-c4ccccc4)cs3)c2c1` the value was 27% (inactive); for `COc1ccc(N=Nc2c(N)nn3c(N)c(C#N)c(-c4ccc(F)cc4)nc23)cc1`, 78.4% (inactive).
Regarding `C=CCSc1nnc(-c2ccc(-c3nc4ccccc4[nH]3)cc2)o1`, the growth is 81% (inactive).
With `Cc1oc(-c2ccccc2)nc1CN[C@@H]1C[C@@H]2C[C@H]([C@H]1C)C2(C)C`, the growth is -6.32% (active).
As for `COc1ccc(NC2=C(I)C(=O)C(C)=C(C)C2=O)cc1`, the growth was 12.3% (inactive).
